High-throughput results from PubChem.
D1 antag: antagonists of human D1 dopamine receptor. actives 3.2% (n = 360,000). P21728. HEK293 TREx D1 cells, calcium flux, dopamine EC80; active compounds read low. activity change, negative = inhibition, % at 10 µM; in the data active means activity change below about -30%
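Calcium flux readout: force-coupled, inducible Hek293 Trex D1 line, cells induced overnight at 30 C with tetracycline, dye-loaded 30–90 min at RT. Antagonism scored against EC80 dopamine challenge given 180 s after compound.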
DRD3 agonist: agonists of human D3 dopamine receptor | P35462 | D3R DiscoveRx beta-arrestin cells, luminescence, 90 min | max activation, % | actives 0.58% (n = 410,000) | AID 652048; in the data active means max activation above about 30%
Target sequence (P35462 whole entry, looked up): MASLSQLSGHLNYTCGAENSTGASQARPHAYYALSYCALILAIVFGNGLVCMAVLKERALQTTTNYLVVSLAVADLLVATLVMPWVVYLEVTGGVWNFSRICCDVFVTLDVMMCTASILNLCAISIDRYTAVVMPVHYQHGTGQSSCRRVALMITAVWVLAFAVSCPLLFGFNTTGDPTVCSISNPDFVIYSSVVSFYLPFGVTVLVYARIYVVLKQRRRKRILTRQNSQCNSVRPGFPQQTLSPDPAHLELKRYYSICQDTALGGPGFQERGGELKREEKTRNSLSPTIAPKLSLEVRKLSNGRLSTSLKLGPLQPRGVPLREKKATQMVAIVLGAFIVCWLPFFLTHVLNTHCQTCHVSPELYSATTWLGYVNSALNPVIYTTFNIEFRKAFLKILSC
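Cells at 1500/well, incubated overnight, then treated with pinned compounds (dopamine as control) for 90 min at 37 degrees C. DiscoveRx reagent added for 30 - 60 minutes at room temperature; luminescence read.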
D1 ag: activates the human D1 dopamine receptor; actives 1% (n = 360,000); HEK293 T-REx D1 cells, calcium flux, agonist mode; activation, % at 2 µM; in the data active means activation above about 30%
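Inducible HEK293 T-REx D1 cells, force-coupled to calcium signalling, were plated at 4000 cells/well with tetracycline and held overnight at 30 C. After no-wash calcium dye loading, compound-evoked calcium rise over 180 s flagged agonists.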
DRD3 antagonist: blocks the human D3 dopamine receptor; P35462; D3R cells, DiscoveRx beta-arrestin luminescence, antagonist mode; active compounds read low; max response, negative = inhibition, %; actives 2.5% (n = 360,000); in the data active means max response below about -50%; inconclusive means no clear call, values can overlap the other calls
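Cells expressing the human receptor were seeded at 1500 cells/well, incubated overnight at 37 degrees C in 5% CO2, then exposed to library compounds with dopamine controls for 90 minutes at 37 degrees C before luminescent detection.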
D1 PAM: potentiators of human D1 dopamine receptor | HEK293 TREx D1 cells, calcium flux, dopamine EC20 potentiation | potentiation, % at 10 µM | actives 0.036% (n = 360,000) | AID 504651; in the data active means potentiation above about 30%
A number is an active result; n = inactive; u = inconclusive; x = no result given; ! = a repeat was not active. Rows were chosen to be rich in hits. Some 6.1% of all compounds tested hit in one or more screens of this group.

SMILES | D1 antag | DRD3 agonist | D1 ag | DRD3 antagonist | D1 PAM
O=C(CCCc1ccccc1)NCCC1=CCCCC1 | n | n | n | n | n
CCN1CCN(c2ccc(NC(=O)CCc3c(C)nc4c(-c5ccccc5)c(C)nn4c3C)cc2)CC1 | -84 | n | n | n | n
COc1ccccc1-c1cc2nc(C)c(CCC(=O)NCCc3ccc(SC)cc3)c(C)n2n1 | -47 | n | n | x | n
COc1ccc(NC(=O)N2CCCC(c3ccccc3)C2)cc1 (stereo unspecified) | n | 33 | n | n | n
CCC(C)NC(=O)C1c2ccccc2C(=O)N1Cc1cc(OC)ccc1OC (stereo unspecified) | n | n | n | n | n
Cc1ccc2c(CC(=O)Nc3c(C(=O)Nc4cccc(Cl)c4)oc4ccccc34)coc2c1C | n | n | n | x | n
O=C(NCC1CCCO1)c1cccc(F)c1 (stereo unspecified) | n | n | n | n | n
CCCc1nc2oc3ccccc3c(=O)c2c(=O)n1-c1ccc(C)cc1 | n | n | 36.6 | n | n
COc1ccc(/C(O)=C2/C(=O)C(=O)N(CCCN3CCOCC3)C2c2ccc(C)cc2)cc1 (stereo unspecified) | n | n | n | n | n
COc1ccc(NC(=O)CCc2c(C)nn(-c3ccc(N4CCCC4)nn3)c2C)cc1Cl | n | n | n | x | n
Cc1ccc(NC(=O)CCCCCN2C(=O)c3ccccc3C2=O)nc1 | -32 | n | n | n | n
COc1ccc(OC)c(NC(=O)NNC(=O)COc2ccc([N+](=O)[O-])cc2)c1 | -49.1 | n | n | n | n
CCn1c(N2CCN(C(=S)NCC(C)C)CC2)nc2ccccc21 | n | n | n | n | n
Cc1ccc(NC(=O)CSc2nc3ccc(NC(=O)c4cccc(Cl)c4)cc3s2)c(C)c1 | n | n | n | x | n
O=C1OC(c2ccccc2)=C/C1=C/N1CCOCC1 | n | n | n | -55 | n
COc1ccc(C2Nc3ccccc3-n3c(-c4ccccc4)c4c(=O)n(C)c(=O)n(C)c4c32)cc1 (stereo unspecified) | n | n | n | x | n
CCC(Oc1ccccc1)C(=O)Nc1cc(-c2ccccc2OC)nn1-c1ccccc1 (stereo unspecified) | n | n | n | x | n
CCc1ccccc1N(CC)C(=O)c1c(C)oc2ncnc(N3CCOCC3)c12 | n | n | n | x | n
CC(C)(C)OC(=O)N(CCc1ccccc1)Cc1ccccc1OCc1cccc(NC(=O)C2CCCC2)c1 | x | n | x | -50.4 | x
COc1cc2cc(C(=O)O)n(C)c2c(OC)c1OC | -37 | n | n | n | n
COc1cc(C2c3cc4c(cc3OC(Nc3ccc(C(=O)O)cc3)C2C)OCO4)cc(OC)c1OC (stereo unspecified) | x | 33 | x | n | x
O=[N+]([O-])c1ccc(N=Nc2ccc(O)c3ccccc23)cc1 | x | n | x | -71 | x
Cc1ccc(NC(=O)c2cnc(SCC(=O)N3CCOCC3)n(C)c2=O)cc1C | x | n | n | x | n
COc1cc(Cn2ncc3c4sc(C)cc4n(C)c3c2=O)cc(OC)c1 | n | x | n | x | n
COc1ccccc1NC(=O)NCCN1CCN(c2cccc(Cl)c2)CC1 | -40! | n | n | -92 | n
SMILES | D1 antag | DRD3 agonist | D1 ag | DRD3 antagonist | D1 PAM
Cc1nn(-c2ccccc2)c(C)c1/C=N/NC(=O)c1cc(-c2cccs2)[nH]n1 | -87.0 | n | n | n | n
COc1cccc(CC2(CO)CCCN(Cc3cn(C)c4ccccc34)C2)c1 (stereo unspecified) | n | n | n | n | n
CCN1CCN(CCCNC(=O)c2ccc(/C=C3/Oc4ccccc4N(Cc4cccc(C)c4)C3=O)cc2)CC1 | -37 | n | 39 | n | n
Cc1nnc(N2CCC(C(=O)N3CCCCC3)CC2)c2nn(-c3ccccc3)c(C)c12 | n | n | n | x | n
CCCCN(CC)C(=O)CSc1nc2n[nH]c(C)c2c(=N)n1-c1ccc(CC)cc1 | n | n | n | x | n
CCn1cc(C(=O)NCCCOC(C)C)c(=O)c2cc(S(=O)(=O)N3CCc4ccccc4C3)ccc21 | n | n | n | x | n
CCC1=C(c2ccc(C)cc2)S(=O)(=O)N=C1N1CCC(C(=O)NCCc2ccc(Cl)cc2)CC1 | n | n | n | x | n
COc1ccc(N2CCN(CCCNC(=O)c3ccc4nc(CCc5ccccc5)oc4c3)CC2)cc1 | -31 | n | 35 | x | n
Cc1ccc(CN(Cc2ccco2)C(=O)COc2ccc(C(C)C)cc2)cc1 | -56 | n | 46 | x | n
O=S(=O)(NCC(c1ccco1)N1CCN(c2ccc(F)cc2)CC1)c1ccc(F)cc1 (stereo unspecified) | -33.6 | n | n | n | n
O=C(NCC1CCCO1)c1cccc(Oc2ccc([N+](=O)[O-])cc2)c1 (stereo unspecified) | -34.8 | n | n | n | n
Cn1ncc2c(N3CCN(c4ccccc4Cl)CC3)ncnc21 | n | n | n | x | n
CC(C)(C)n1nnnc1C(C1CC1)N1CCN(C/C=C/c2ccccc2)CC1 (stereo unspecified) | x | n | x | u | x
Cc1cccc(C)c1C(OCCN(C)C)C1CCCCC1 (stereo unspecified) | n | n | n | -89 | n
O=S1(=O)C=C[C@@H](CO)N1Cc1ccc(Br)cc1 | x | n | x | n | x
CCCCNc1nc2c(S(=O)(=O)c3ccc(C)c(C)c3)nnn2c2ccsc12 | -77 | n | n | x | n
CC(Oc1cccc(Cl)c1)C(=O)Nc1nc(-c2ccccn2)cs1 (stereo unspecified) | -35 | n | n | n | n
Cc1cc(-c2ccc(C)c(S(=O)(=O)NCCCN3CCCCCC3)c2)on1 | n | n | n | n | n
O=C(NC1CCN(Cc2ccccc2)CC1)c1ccccc1Cl | n | n | n | u | n
CCc1ccc(C2c3c(oc4ccc(F)cc4c3=O)C(=O)N2CCc2ccc(OC)cc2)cc1 (stereo unspecified) | n | n | n | x | n
Cc1ccc(C(=O)O/N=C/c2c(N3CCOCC3)n(C)c3ccccc23)cc1 | n | 53 | n | n | n
CCc1ccc(NC(=O)C(=O)NCC(c2ccc3c(c2)OCO3)N2CCN(C)CC2)cc1 (stereo unspecified) | n | n | n | x | n
COc1cc([C@@H]2C[C@H]3CN(c4ccccc4)C(=O)[C@]34CCCN24)cc(OC)c1OC | -41 | n | n | n | n
Cc1c(NC(=O)CSc2nnnn2C)c(=O)n(-c2ccccc2)n1C | -35 | n | n | n | n
CCCCN(C=O)c1c(CC)nc2c(OCc3ccc(Cl)cc3Cl)cccn12 | x | n | x | -57 | x
Cc1cc(C)c2oc(C(=O)Nc3c(C)n(C)n(-c4ccccc4)c3=O)cc(=O)c2c1 | n | n | n | x | n
O=C1N[C@H](Cc2ccccc2)COC(=O)[C@@H](Cc2ccc(F)cc2)CC/C=C/C[C@H]1CC(=O)N(CCO)Cc1ccccc1 | x | n | x | n | x
O=C(NC1CCN(Cc2cccc([N+](=O)[O-])c2)CC1)c1ccccc1 | -57 | n | n | n | n
COc1ccc(N2CCN(C(=O)C3CCN(S(=O)(=O)c4cnc[nH]4)CC3)CC2)cc1 | n | n | n | x | n
